Consider 28 sequences from the supplement of paper PMC12645437, “Orthogonal IMiD-Degron Pairs Induce Selective Protein Degradation in Cells” (ACS Chemical Biology, 2025).

Over roughly 8,300 sequences, “log2 fold change of degron read counts, EGFP-low vs EGFP+ sorted cells (limma voom), compound-induced degradation” has its median near -1.1; the highest 2% begin near 3.2. The full list was thinned out, with the highest values kept by preference.

The assay addresses T1, CRBN, Q96SW2.
T1 chain: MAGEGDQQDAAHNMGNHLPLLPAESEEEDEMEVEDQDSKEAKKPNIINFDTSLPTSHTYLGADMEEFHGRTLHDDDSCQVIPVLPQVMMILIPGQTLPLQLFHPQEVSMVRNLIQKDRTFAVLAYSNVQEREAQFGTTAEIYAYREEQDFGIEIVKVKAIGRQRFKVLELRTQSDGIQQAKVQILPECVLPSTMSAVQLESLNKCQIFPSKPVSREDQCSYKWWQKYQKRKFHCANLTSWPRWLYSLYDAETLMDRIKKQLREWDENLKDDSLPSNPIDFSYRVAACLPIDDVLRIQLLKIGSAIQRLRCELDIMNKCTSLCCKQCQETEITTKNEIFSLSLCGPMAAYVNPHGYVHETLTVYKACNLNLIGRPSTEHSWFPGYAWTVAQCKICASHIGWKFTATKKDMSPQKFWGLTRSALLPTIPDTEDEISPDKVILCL
In words: log2 fold change of degron read counts, EGFP-low vs EGFP+ sorted cells (limma voom), compound-induced degradation; higher = more compound-induced degradation of the degron-EGFP fusion; degrons are variants of IKZF1/3 zinc finger 2; compound dose not given here. Conditions: Jurkat, 18 h.

The mark [1] stands for this setting: compound: compound 19 (5-tert-butyl-thalidomide).
[2] abbreviates: compound: compound 22 (5-morpholino-thalidomide).
Where [3] appears, read: compound: compound 33 (diphenyl IMiD analogue).
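Note: pooled lentiviral library of zinc finger degron-EGFP fusions in mCherry-positive Jurkat cells, FACS-sorted after compound exposure, with degron abundance counted by next-generation sequencing.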

For the sequence FACPVCGAPFTQKGNLLRHIKL [46F_47A_49P_50V_52G_53A_54P_55F_67L_, Q9UKT9], the “log2 fold change of degron read counts” value by setting is: under setting [1], 3.58; under setting [2], 2.58; under setting [3], 1.07; (compound: thalidomide) 2.23.
The like results for FICNVCGAPFTQKGNLLRHIKL [46F_47I_49N_50V_52G_53A_54P_55F_67L_, Q9UKT9] were, in that order, -0.34, 2.49, 1.6 and 2.07.
The like results for FSCPVCGAPFTQKGNLLRHIKL [46F_47S_49P_50V_52G_53A_54P_55F_67L_, Q9UKT9] were, in that order, 3.04, 2.37, 1.65 and 2.12.
The like results for FLCPVCGAPFTQKGNLLRHIKL [46F_47L_49P_50V_52G_53A_54P_55F_67L_, Q9UKT9] were, in that order, 1.29, 2.67, 2.93 and 3.41.
For FICPVCGAPFTQKGNLLRHIKL [46F_47I_49P_50V_52G_53A_54P_55F_67L_, Q9UKT9], the “log2 fold change of degron read counts” value reads like this: under setting [1], 1.18; under setting [2], 3.94; under setting [3], 2.58; (compound: thalidomide) 3.08.
Taken in the same sequence, the figures for FKCPVCGAPFTQKGNLLRHIKL [46F_47K_49P_50V_52G_53A_54P_55F_67L_, Q9UKT9] were 2.06, 1.94, 0.0815 and 2.39.
The like results for FDCPVCGAPFTQKGNLLRHIKL [46F_47D_49P_50V_52G_53A_54P_55F_67L_, Q9UKT9] were, in that order, 2.39, 0.488, 0.886 and 1.55.
The like results for FCCPVCGAPFTQKGNLLRHIKL [46F_47C_49P_50V_52G_53A_54P_55F_67L_, Q9UKT9] were, in that order, 3.13, 2.6, 1.7 and 2.1.
Turning to FGCNVCGAPFTQKGNLLRHIKL [46F_47G_49N_50V_52G_53A_54P_55F_67L_, Q9UKT9], the “log2 fold change of degron read counts” value by setting is: under setting [1], -0.996; under setting [2], -1.44; under setting [3], -1.2; (compound: thalidomide) -1.32.
Taken in the same sequence, the figures for FICDVCGAPFTQKGNLLRHIKL [46F_47I_49D_50V_52G_53A_54P_55F_67L_, Q9UKT9] were -0.148, 3.08, 1.53 and 1.67.
Taken in the same sequence, the figures for FGCPVCGAPFTQKGNLLRHIKL [46F_47G_49P_50V_52G_53A_54P_55F_67L_, Q9UKT9] were 3.34, 1.9, 1.27 and 0.43.
The like results for FDCPICGHFFTQKGNLLRHIKL [46F_47D_49P_50I_52G_53H_54F_55F_67L_, Q9UKT9] were, in that order, -1.89, -2.22, -1.79 and -1.75.
With FICDVCGAWFTQKGNLLRHIKL [46F_47I_49D_50V_52G_53A_54W_55F_67L_, Q9UKT9], the “log2 fold change of degron read counts” value by setting is: under setting [1], -2.55; under setting [2], -1.74; under setting [3], -0.491; (compound: thalidomide) -1.83.
Taken in the same sequence, the figures for FMCPQCGARFTQKGNLLRHIKL [46F_47M_49P_50Q_52G_53A_54R_55F_67L_, Q9UKT9] were -1.45, -1.19, 0.32 and -0.605.
Taken in the same sequence, the figures for FGCNVCGAEFTQKGNLLRHIKL [46F_47G_49N_50V_52G_53A_54E_55F_67L_, Q9UKT9] were -2.62, -1.85, -0.606 and -0.925.
On to FTCNQCGRVFTQKGNLLRHIKL [46F_47T_49N_50Q_52G_53R_54V_55F_67L_, Q9UKT9], for which the “log2 fold change of degron read counts” value reads like this: under setting [1], -2.75; under setting [2], -3.29; under setting [3], -2.33; (compound: thalidomide) -2.08.
Taken in the same sequence, the figures for FYCNVCGAPFTQKGNLLRHIKL [46F_47Y_49N_50V_52G_53A_54P_55F_67L_, Q9UKT9] were 2.95, 2.35, 1.69 and -0.11.
In the case of FMCPVCGAPFTQKGNLLRHIKL [46F_47M_49P_50V_52G_53A_54P_55F_67L_, Q9UKT9], the “log2 fold change of degron read counts” value was determined as 2.53 under setting [1], 3.59 under setting [2], 3.09 under setting [3] and 2.96 (compound: thalidomide).
Take FTCPVCGAPFTQKGNLLRHIKL [46F_47T_49P_50V_52G_53A_54P_55F_67L_, Q9UKT9]: the “log2 fold change of degron read counts” value turned out to be 1.88 under setting [1], 3.16 under setting [2], 2.41 under setting [3] and 3.03 (compound: thalidomide).
The like results for FHCPVCGAPFTQKGNLLRHIKL [46F_47H_49P_50V_52G_53A_54P_55F_67L_, Q9UKT9] were, in that order, 3.2, 2.86, 2.5 and 1.82.
Taken in the same sequence, the figures for FNCNVCGAPFTQKGNLLRHIKL [46F_47N_49N_50V_52G_53A_54P_55F_67L_, Q9UKT9] were 1, -0.317, -0.912 and -0.29.
Taken in the same sequence, the figures for FYCDVCGAPFTQKGNLLRHIKL [46F_47Y_49D_50V_52G_53A_54P_55F_67L_, Q9UKT9] were 3.09, 2.39, 1.86 and -0.588.
Regarding FVCPVCGAPFTQKGNLLRHIKL [46F_47V_49P_50V_52G_53A_54P_55F_67L_, Q9UKT9], the “log2 fold change of degron read counts” value was found to be 1.79 under setting [1], 3.33 under setting [2], 2.13 under setting [3] and 3.19 (compound: thalidomide).
The like results for FNCDVCGAPFTQKGNLLRHIKL [46F_47N_49D_50V_52G_53A_54P_55F_67L_, Q9UKT9] were, in that order, 0.937, -0.417, -1.71 and -1.34.
The like results for FECPVCGAPFTQKGNLLRHIKL [46F_47E_49P_50V_52G_53A_54P_55F_67L_, Q9UKT9] were, in that order, 1.88, -0.29, 1.64 and 2.65.
Taken in the same sequence, the figures for FNCPVCGAPFTQKGNLLRHIKL [46F_47N_49P_50V_52G_53A_54P_55F_67L_, Q9UKT9] were 3.41, 2.62, 1.33 and 2.25.
Consider FWCPVCGAPFTQKGNLLRHIKL [46F_47W_49P_50V_52G_53A_54P_55F_67L_, Q9UKT9], for which the “log2 fold change of degron read counts” value is, setting by setting: under setting [1], 3.23; under setting [2], 2.92; under setting [3], 2.67; (compound: thalidomide) 1.06.
The like results for FYCPVCGAPFTQKGNLLRHIKL [46F_47Y_49P_50V_52G_53A_54P_55F_67L_, Q9UKT9] were, in that order, 3.48, 3.24, 2.82 and 1.62.
